# Compound activity from PubChem.
# A selection: hits, their analogues and other compounds. The true share with any hit is near 4.6%.
# NALP3 yeast inh: blocks the NALP3 inflammasome reconstituted in yeast | Yeast reconstituted NLRP3/ASC/caspase-1, beta-gal luminescence, 24 h | inhibition, % at 10 µM | 330,000 tested, 0.39% active | AID 2825;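 active = inhibition of 50% or more; inactive = inhibition below 50%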;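 note: plate controls were induced DMSO wells for no effect and uninduced yeast grown without galactose for full effect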
# tim10-1 inh: inhibits growth of tim10-1 mutant yeast. S. cerevisiae tim10-1 ts strain growth, BacTiter-Glo, 24 h. AID 463190. 330,000 tested, 2.2% active. inhibition, % at 20 µM;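 active = inhibition of at least 40%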;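 note: mutant grown at 25 °C; 0% = DMSO wells with yeast and 100% = wells holding no yeast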
# tim23-1 inh: inhibits growth of tim23-1 mutant yeast; S. cerevisiae tim23-1 growth, BacTiter-Glo luminescence, 24 h; inhibition, % at 20 µM; 330,000 tested, 1.3% active;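 active = growth inhibition of the mutant yeast at or above 50%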;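 note: temperature-sensitive mutant grown at 25 °C; plate controls were DMSO-treated mutant yeast for no effect and medium wells lacking yeast for full effect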
# TIM10 inh: growth inhibitors of TIM10 yeast strain | inhibition, % at 10 µM | 330,000 tested, 1.4% active | AID 463195 | S. cerevisiae TIM10 strain growth, BacTiter-Glo luminescence, 24 h;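 active = inhibition of 40% or more at the single tested concentration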;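 note: wild-type TIM10 isogenic control strain grown at permissive 25 °C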
# SKKanGAS inh: inhibitors of SKKanGAS S. pyogenes growth in kanamycin (SK-promoter or general growth effect); BacTiter-Glo, 6 h; inhibition, % at 7.5 µM; 300,000 tested, 1.3% active;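 active = mean replicate score, as percent of positive control median, at least 50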;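 note: strain carries kanamycin resistance gene driven by streptokinase promoter and grows in 40 µg/ml kanamycin; loss of luminescence reflects streptokinase promoter inhibition or plain growth inhibition; 0% = median of DMSO wells and 100% = positive control at its reference dose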
# tim10-1 confirm: tim10-1 yeast growth inhibition, confirmed; shares compounds with tim10-1 inh; AID 463213; inhibition, % at 20 µM; S. cerevisiae tim10-1 ts strain growth, BacTiter-Glo, 24 h; 7,400 tested, 56% active;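 active = inhibition of yeast growth at or above a set limit in either of two repeat tests at 20 µM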;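 note: tim10-1 mutant grown at permissive 25 °C to find synthetic lethal compounds; 0% = DMSO yeast wells and 100% = medium wells without yeast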
# An asterisk follows results filed as active; x = not tested or not shown.
SMILES,NALP3 yeast inh,tim10-1 inh,tim23-1 inh,TIM10 inh,SKKanGAS inh,tim10-1 confirm
CCN1CCN(c2ccc(S(=O)(=O)N3CCOCC3)cc2NC(=O)c2ccc(F)cc2Cl)CC1,-2,-9,-1,-3,-2,x
CC1(C)Cc2c(cnn2-c2ccc(F)cc2)C(NC(=O)c2ccoc2)C1 (configuration not stated),0,40*,36,14,-2,8
COc1cc(C)c(C)cc1S(=O)(=O)N1CCCCC1c1cccnc1 (configuration not stated),10,41*,30,11,-6,27
COc1ccc(/C=C2\SC(=Nc3ccccc3)NC2=O)cc1,13,3,13,9,6,x
C[C@@H]1CN([C@@H](C)CO)C(=O)c2cc(NC(=O)Nc3ccc(F)cc3)ccc2O[C@@H]1CN(C)Cc1ccc(Oc2ccccc2)cc1,20,4,23,2,x,x
Cc1oc(-c2ccccc2F)nc1CSCC(=O)NC1CCC(C)CC1 (configuration not stated),12,40*,28,6,15,-7
C/C=C/C(O)c1ccc2ccccc2c1 (configuration not stated),12,-11,6,-11,-5,x
C/C(=N/NS(=O)(=O)c1ccc(Cl)cc1)c1ccncc1,4,25,13,17,-8,x
Cc1ccc(-n2ncc3c2CC(C)(C)CC3NC(=O)c2ccccn2)cc1 (configuration not stated),9,53*,49,13,2,12
COc1ccc(-c2cn3cccnc3n2)cc1NC(=O)C(C)Oc1ccccc1 (configuration not stated),14,46*,49,1,7,7
COc1ccc(C(=O)NC(=S)N2CCNC(=O)C2)cc1Br,12,0,16,-12,-23,x
COc1ccc(/C=N/NC(=O)CC(=O)N/N=C/c2ccc(OC)cc2)cc1,3,16,-3,2,18,x
O=C1CC(Sc2nnnn2-c2ccccc2)C(=O)N1c1cccc(Cl)c1 (configuration not stated),4,49*,41,38,0,47*
COc1cc([N+](=O)[O-])ccc1NC(=O)C[n+]1ccccc1,3,-16,-15,-15,0,x
CCOC(=O)c1c(C)[nH]c(C)c1S(=O)(=O)NCc1ccccc1OCC,16,1,-5,9,-2,x
CN(C(=O)c1ccc(NC(=O)C2CCCN(C(=O)OC(C)(C)C)C2)cc1)C1CCCC1 (configuration not stated),-6,6,0,2,x,x
O=C(NCc1ccc(F)cc1)c1ccc(N2CCc3ccccc32)c([N+](=O)[O-])c1,27,42*,39,18,32,26
Cc1ccccc1S(=O)(=O)N1[C@@H](c2ccc(F)cc2)C(C(=O)O)=CC[C@H]1c1ccc(Cl)cc1,5,17,12,6,x,x
O=C(NC(NNc1ccc([N+](=O)[O-])cc1)(C(F)(F)F)C(F)(F)F)c1ccc(Cl)cc1,13,64*,37,35,33,51*
CCCCCCCCNC(=O)/C(C#N)=C/c1ccc(SC)cc1,19,50*,44,29,23,38*
O=C(N/N=C/c1cccc(O)c1)c1ccc(COc2cccc3cccnc23)cc1,11,1,13,7,17,x
Cc1cc(C(F)(F)F)n(-c2nc(C(=O)N/N=C/c3ccc(F)cc3)cs2)n1,21,42*,12,15,3,20
COc1cc(-c2cc(=O)c3c(O)c(OC)c(OC)c(O)c3o2)ccc1O,14,18,22,4,-2,x
CCc1ccc(NC(=O)c2sc3nc4n(c(=O)c3c2C)CCC4)cc1,21,44*,34,-11,-13,12
COc1ccc(Nc2nc(N3CCOCC3)nc(N3CCOCC3)n2)cc1Cl,29,-4,38,-2,4,x
SMILES,NALP3 yeast inh,tim10-1 inh,tim23-1 inh,TIM10 inh,SKKanGAS inh,tim10-1 confirm
CC(=O)c1ccc(S(=O)(=O)NCCC(=O)OCC(=O)N(Cc2ccccc2)C(C)(C)C)cc1,2,26,9,6,x,x
COc1ccccc1-c1ccc(SCc2ccc(F)cc2)nn1,35,17,21,-6,6,x
O=C(CNS(=O)(=O)c1c(Cl)cccc1Cl)OCc1csc(-c2ccccc2)n1,-2,47*,47,14,-19,32*
COc1cccc(CN2CCNC(=O)C2CC(=O)N2CCCCO2)c1OC (configuration not stated),7,3,13,2,-3,x
Cc1ccc(/C(N)=N/OC(=O)N2CCOCC2)cc1,18,58*,29,30,1,46*
COc1ccc(N(CC(=O)Nc2ccc(C)c(F)c2)S(=O)(=O)c2c(C)noc2C)cc1,-3,12,6,14,2,x
CCCCCCC(C)n1[nH]c(=O)c2c(C)cc(C)nc21 (configuration not stated),18,3,28,6,-4,x
CCOC(=O)c1cc2c(ccc3nc(C)c(C)c32)[nH]c1C,7,50*,18,24,-15,13
COc1cccc(C(=O)Nc2ccc(-n3nncc3C(C)(C)C)cc2)c1,14,34,31,22,-2,x
COc1ccc2cc(C(=O)N/N=C/c3cc(OC)c(OC)c(OC)c3)[nH]c2c1,3,40*,39,29,26,26
c1ccc(-c2cc(-c3nnco3)c3ccccc3n2)nc1,9,40*,1,-11,6,25
CCN(CC(=O)Nc1ccccc1OC)C(=O)CC1CCCC1,17,3,12,-1,x,x
O=C(O)COc1c(-c2ccco2)oc2ccccc2c1=O,-8,-3,0,14,-2,x
COc1cccc(/C=N/n2c(C)nc3ccccc32)c1OC,22,44*,48,39,-7,31
CC(C)Cc1nc2oc3c(NCC4CCCO4)ncnc3c2c2c1CCC2 (configuration not stated),7,45*,24,25,0,27
COc1ccc(/C=N/NC(=O)CCCOc2ccc(Cl)cc2Cl)cc1,22,47*,12,24,-14,20
CCOC(=O)CN1C(c2ccc(O)cc2)Nc2ccc(Br)cc2C1c1ccccc1 (configuration not stated),1,46*,44,32,5,18
O=c1oc2ccccc2cc1NCc1ccccc1O,-8,41*,38,11,1,7
COc1ccc(CCNC(=O)c2ccccc2OCc2c(C)noc2C)cc1,15,20,6,-11,x,x
COc1cc(/C=C2/C(=N)N3C(=NC2=O)SN=C3S(C)(=O)=O)ccc1OS(=O)(=O)c1ccc(C)cc1,9,20,17,9,28,x
Cn1c(=O)[nH]c(=O)c2c1nc(N1CCCCCC1)n2CCCSc1nnnn1-c1ccccc1,-2,41*,17,15,1,24
O=C(/C=C/c1cccc(F)c1)OCC(=O)N1CCc2ccccc21,6,-14,-17,-19,x,x
CCOc1ccc(NC(=O)c2cccc3c2C(=O)N(Cc2cccnc2)C3)cc1,25,42*,25,34,13,35*
